Experimental findings from PubChem BioAssay AID1259418 (Broad Institute, 2018) are described below.

Among all 3,400 compounds or so, about 840 (25%) were called active. Another 11% or so got no clear call; they are omitted. Only a sample is shown. Results with a measured potency or affinity are listed apart. A number with no mark means an inactive call.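 How the source made its calls: active means fitted half-maximal concentration of signal decrease at or below twice the sample's top tested concentration; inconclusive means flat curve between -70 and -30 percent, or poor fit; inactive means flat within 30 percent, signal rise, or potency above limit.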

A short description of the assay: inhibitors of Toxoplasma growth in IFN-γ-primed HeLa – cell-based, ME49Luc, luciferase, 72 h, dose response (AID 1259418). The settings on record: T. gondii ME49Luc in IFN-y HeLa, hits give low values, -100% = high-dose IFN-γ control wells; at 19.5 µM unless noted.
For the compound `CC(C)NC(=O)N1CCC2(CC1)OCCN(CCO)c1ccccc12`, the max activity is 20.9%.
Regarding `Cc1ccc(NC(=O)Nc2ccc(-c3nc(-c4ccccc4)co3)cc2)cc1`, the max activity was 19.9% [at 0.16 µM].
As for `N#Cc1ccc(-c2ccc3c(c2)[C@H]2[C@H](CCN2C(=O)C2CCCCC2)[C@@H](CO)N3)cc1`, the figure is 27.2% [at 10 µM]; as for `COc1ccc(-c2nc(Cn3nnc(-c4nc(-c5ccc(Cl)cc5)no4)c3C)c(C)o2)cc1`, 6.38%.
Take `CCC(C(=O)N1CCC[C@@H]1C(=O)NCCc1csc(C)n1)c1ccccc1` (stereo partly drawn): the max activity was 9.81% [at 0.35 µM].
As for `COc1cc(-c2noc(-c3nnn(Cc4nc(-c5ccccc5)oc4C)c3C)n2)cc(OC)c1OC`, the figure is 6.25% [at 0.35 µM]; as for `COc1ccc2c(c1)NC1(CCN(C(=O)c3ccc(C)c(F)c3)CC1)c1cccn1-2`, 5.27% [at 0.68 µM]; as for `Cc1ccccc1Cn1cccc1CNS(=O)(=O)c1ccc2c(c1)CCC(=O)N2`, 13.6% [at 2.6 µM].
Regarding `O=C(CC1N=C2c3ccccc3N=C(SCc3cccc(F)c3)N2C1=O)NCc1cccs1` (stereo not drawn), the max activity is -23.9% [at 5 µM].
As for `O=C(CCC1N=C2c3ccccc3N=C(SCc3cccc(Cl)c3)N2C1=O)NCc1ccco1` (stereo not drawn), the figure is 24.8% [at 5 µM]; as for `NC(=O)C1(N2CCCCC2)CCN(c2ncc(NC(=O)c3cccc(Cl)c3)cc2C(=O)O)CC1`, 5.69%; as for `COc1ccc(-c2nc(N3CCc4ccccc43)c3ccccc3n2)cc1`, -12.2% [at 0.35 µM].
Consider `CCS(=O)(=O)N1CCC(C(=O)NCCc2csc(-c3cccs3)n2)CC1`, for which the max activity is -17.6%.
As for `COc1ccc(-c2nc(Nc3ccc(F)cc3F)c3ccccc3n2)cc1`, the figure is 10.1%.
As for `Cc1ccc2c(c1C)-n1cccc1C1(CCN(C(=O)c3ccc(Br)cc3)CC1)N2`, the figure is 7.92% [at 0.16 µM]; as for `COc1cc(C(=O)Nc2ccc(-c3nc(-c4ccc(C)cc4)co3)cc2)cc(OC)c1OC`, 54.9% [at 10 µM].
Regarding `C[C@@H]1CN([C@@H](C)CO)C(=O)c2cccc(NC(=O)NC3CCCCC3)c2O[C@H]1CN(C)Cc1ccc(C(F)(F)F)cc1`, the max activity was 7.51%.
As for `C[C@H]1CN([C@@H](C)CO)C(=O)c2cccc(NC(=O)c3ccc(-c4nccs4)cc3)c2O[C@@H]1CN(C)C(=O)Nc1ccc(C(F)(F)F)cc1`, the figure is 30.7% [at 5 µM].
As for `CCCN(CCC)c1nc(-c2ccc(Cl)cc2)nc2ccccc12`, the figure is 25.7%; as for `COc1ccc(-c2nc(Cn3nnc(-c4nc(-c5cccc(F)c5)no4)c3C)c(C)o2)cc1`, 5.24% [at 10 µM]; as for `CCOc1ccccc1NC(=O)Nc1ccc(-c2nc(-c3ccc(C)cc3)co2)cc1`, -10.4%.
With `O=C(CC1CC1)N[C@H]1CN(C(=O)c2ccoc2)C[C@@H]2CCCO[C@H]21`, the max activity is 19.7%.
As for `CCc1onc(C)c1C1CCCN1C(=O)c1cc(C(F)(F)F)nn1C` (stereo not drawn), the figure is 5.66% [at 0.16 µM].
With `O=C(Nc1ccc(-c2nc(-c3ccccc3)co2)cc1)Nc1ccccc1Cl`, the max activity is 29.7% [at 10 µM].
Regarding `NCCNC(=O)c1nc(-c2ccc(Br)o2)no1`, the max activity is 8.96% [at 10 µM].
Regarding `Cc1nc(-c2ccc(F)cc2)sc1-c1ccc(SCc2ccc(F)cc2)nn1`, the max activity is 12.7% [at 5 µM].
As for `COc1ccc(-c2nc(C)c(-c3ccc(SCc4ccc(C)cc4)nn3)s2)cc1`, the figure is 10.6% [at 2.6 µM]; as for `COc1cccc(-c2nc(C)c(-c3ccc(SCc4ccc(C)cc4)nn3)s2)c1`, 22.3% [at 10 µM].
As for `COc1cccc(-c2nc(C)c(-c3ccc(SCc4ccc(Br)cc4)nn3)s2)c1`, the figure is -17.9%.
On to `Cc1nc(-c2ccc(F)cc2)sc1-c1ccc(SCc2c(F)cccc2Cl)nn1`, for which the max activity is 12.7% [at 0.68 µM].
As for `COc1ccc(-c2nc(C)c(-c3ccc(SCc4c(F)cccc4Cl)nn3)s2)cc1`, the figure is 6.69% [at 0.16 µM]; as for `COc1cccc(-c2nc(C)c(-c3ccc(SCc4ccc(Cl)cc4Cl)nn3)s2)c1`, -7.13% [at 1.35 µM]; as for `COc1cccc(-c2nc(C)c(-c3ccc(SCc4ccc(C(F)(F)F)cc4)nn3)s2)c1`, 7.57% [at 0.16 µM].
As for `Cc1ccc(C)c(-c2coc(-c3ccc(NC(=O)Nc4cc(F)ccc4F)cc3)n2)c1`, the figure is 18.4% [at 0.16 µM]; as for `CCOc1cc(C(=O)Nc2ccc3c(c2)CCC(=O)N3)cc(OCC)c1OCC`, 7.32%.
As for `Cc1ccc(-c2coc(-c3ccc(NC(=O)CC(C)C)cc3)n2)cc1`, the figure is 33%; as for `Clc1ccc(-c2nc(NCc3cccnc3)c3ccccc3n2)cc1`, -32.4% [at 0.35 µM]; as for `COc1ccc(-c2nc3c(s2)CN(S(=O)(=O)c2cccs2)CC3)cc1`, 12.1% [at 0.16 µM].
Turning to `O=S(=O)(c1cccs1)N1CCCCN2[C@H](C1)[C@@H](c1ccc(/C=C/c3ccccc3)cc1)[C@@H]2CO`, the max activity was 11.8% [at 10 µM].
Regarding `COCCCN1CCc2nc(SCc3nc(-c4cccc(Cl)c4)oc3C)[nH]c(=O)c2C1`, the max activity is 33.5% [at 0.35 µM].
As for `O=C(NCC1CC1)C1CN(C(=O)c2ccoc2)CC12CCOCC2` (stereo not drawn), the figure is 17.9% [at 10 µM]; as for `Cc1ccc(-n2ncc3c(NC4CCCCCCCCCCC4)ncnc32)c(C)c1`, 53.2% [at 10 µM]; as for `Oc1[nH]c2ccccc2c1N=Nc1nc(Nc2ccccc2)nc(N2CCOCC2)n1`, 12.6% [at 10 µM].
As for `CCN(CC)Cc1cn2c(n1)CN(C(=O)c1cnc(C)cn1)CC2`, the figure is -25.1% [at 10 µM]; as for `CCc1nc(OCC(=O)Nc2cccc(C)c2C)c2ccccc2n1`, 34.5%; as for `COc1ccccc1CNC(=O)CCC1N=C2c3ccccc3N=C(SCc3cc(=O)n4ccccc4n3)N2C1=O` (stereo not drawn), -7.46% [at 0.16 µM].
As for `CN1CCCN(C(=O)c2cc3c(c4ccccc4n3CC3CC3)n2S(C)(=O)=O)CC1`, the figure is 11.9% [at 5 µM].
On to `CC(C)c1cc(C2CCCN2C(=O)c2cc(C(F)(F)F)nn2C)on1` (stereo not drawn), for which the max activity is 9.25% [at 0.35 µM].
As for `COc1ccc(NC(=O)CN2CCC3(CC2)N=C(c2ccc(F)cc2)C(=O)N3)cc1`, the figure is -27.9% [at 1.35 µM]; as for `O=C(NCCc1csc(-c2ccccc2)n1)[C@H]1CCCN1C(=O)c1ccc(Br)cc1`, -11% [at 0.16 µM].
As for `Cc1nc(CCNC(=O)[C@H]2CCCN2C(=O)c2cccc(Br)c2)cs1`, the max activity is 23.4% [at 0.16 µM].
As for `Cc1nc(CCNC(=O)[C@H]2CCCN2C(=O)c2ccc(F)cc2)cs1`, the figure is -9.63% [at 0.16 µM].
Consider `O=C(NCCc1csc(-c2ccccc2)n1)[C@H]1CCCN1C(=O)c1ccc(F)cc1`, for which the max activity was -10.4% [at 0.16 µM].
As for `NC(=O)C1(N2CCCCC2)CCN(c2ccc(NC(=O)c3ccc(Cl)cc3)cc2C(=O)O)CC1`, the figure is 20.8%; as for `CCN1C(=O)CCCC12CCCN(C(=O)c1ccc3ncccc3c1)C2` (stereo not drawn), -6.92% [at 5 µM]; as for `Cc1ccccc1C(=O)N1CCC(N2CCOCC2)CC1C(=O)O` (stereo not drawn), 15.5%.
As for `Cc1ccc(C)c(-c2coc(-c3ccc(NC(=O)COc4ccccc4C)cc3)n2)c1`, the figure is -11.5%; as for `N#C[C@@H]1[C@@H](c2ccc(C#Cc3cccnc3)cc2)[C@@H](CO)N1C(=O)NC1CCCCC1`, -10.3% [at 10 µM]; as for `COCC(=O)N1[C@H](C#N)[C@H](c2ccc(C#Cc3ccccc3F)cc2)[C@H]1CO`, -13.1% [at 10 µM].
As for `Cc1cc(C)n(C)c(=O)c1C(=O)N1CCOC(C(F)(F)F)C1` (stereo not drawn), the figure is 34.4%; as for `Cc1ccc(-c2coc(-c3ccc(NC(=O)CC(C)C)cc3)n2)c(C)c1`, 14.2% [at 10 µM]; as for `CCN(C)C(=O)c1cnc(-c2noc3cc(N4CCCCC4)ccc23)s1`, 35.7% [at 10 µM].
`COc1ccc(NC(=O)Nc2ccc(-c3nc(-c4cccc(Br)c4)co3)cc2)cc1OC`: the max activity is 8.18% [at 0.35 µM].
As for `O=C(Nc1ccc(-c2nc(-c3ccccc3)co2)cc1)Nc1ccc(F)cc1F`, the figure is 65.6%; as for `O=C(CCC1N=C2c3ccccc3N=C(SCc3cccc(F)c3)N2C1=O)NC1CCCCC1` (stereo not drawn), -18.1% [at 2.6 µM]; as for `COc1ccccc1CNC(=O)CCC1N=C2c3ccccc3N=C(SCc3ccc(F)cc3)N2C1=O` (stereo not drawn), 14.5% [at 0.16 µM].
As for `O=C(CCC1N=C2c3ccccc3N=C(SCc3cccc(F)c3)N2C1=O)NCc1ccco1` (stereo not drawn), the figure is 10.2%; as for `O=C(CC1N=C2c3ccccc3N=C(SCc3cccc(F)c3)N2C1=O)NCc1ccccc1` (stereo not drawn), -15% [at 1.35 µM]; as for `N#CCSC1=Nc2ccccc2C2=NC(CCC(=O)NCc3ccc(F)cc3)C(=O)N12` (stereo not drawn), 22.5% [at 0.35 µM].
As for `Cc1ccc(CSC2=Nc3ccccc3C3=NC(CCC(=O)NC4CCCCC4)C(=O)N23)cc1` (stereo not drawn), the figure is -23.8%; as for `CCOC(=O)CSC1=Nc2ccccc2C2=NC(CCC(=O)NCc3ccccc3)C(=O)N12` (stereo not drawn), 43.1%.
As for `CCOC(=O)CSC1=Nc2ccccc2C2=NC(CCC(=O)NCc3ccc(F)cc3)C(=O)N12` (stereo not drawn), the max activity was 24.5% [at 2.6 µM].
As for `C/C=C/c1ccc(C2[C@H]3CNC[C@@H]2N3S(=O)(=O)c2cccc(F)c2)cc1` (stereo partly drawn), the figure is 51.2%.
